Data on 35 molecules can be found in PubChem BioAssay (NCI).

The panel holds about 83,000 compounds, 20% with a hit somewhere; the sample as a whole holds those more often.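 Activity criterion: percent growth below 10, measured after cells in 96-well plates were exposed to a single compound concentration for 48 hours.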 A number with no mark means an inactive call. Calls of active or inactive are those of the source.

This test has as its system HL-60(TB) leukemia. The test can be described thus: NCI-60 one-dose screen, 48 h (100 = growth as untreated, 0 = no growth, -100 = all killed). The following applies: 10 µM unless noted.
For the molecule `Cc1cc(NC(=O)c2ccc(C)c(Nc3nccc(-c4cccnc4)n3)c2)cc(-n2cnc(C)c2)c1`, the growth is 22.8%.

As for `COc1ccc2c(c1)c(-c1nonc1-c1c[nH]c3ccc(Br)cc13)cn2C`, the growth was 53.2%. The result for `COC(=O)c1ccc(NC(=O)CCl)cc1` reads 81.6%.

For `c1cc(NCCCCN2CCOCC2)c2ccc3c(ccc4c(NCCN5CCOCC5)ccnc43)c2n1`, the growth was 47.2%. Regarding `O=C(Nc1ncc(Cc2ccccc2)s1)c1cc(-c2ccccc2)nc2ccccc12`, the growth is 99.2%. The result for `CCCCC(CC)OC(=O)C(Br)CC` (stereo not given) reads 99.6%.

Regarding `O=[N+]([O-])C1=C(c2ccccc2)SC=C(c2ccccc2)S1`, the growth was 70.9%. As to `C=CCN1C(=O)[C@]2(SC1=S)[C@H](c1cccc(Cl)c1)CN(C)[C@]21C(=O)NC2C=CC(Cl)=C[C@H]21` (stereo not given in full), the growth is -39.8% (active). On to `C=CCn1c(SCC(=O)Nc2ccc(C(=O)/C=C/c3cc(OC)c(OC)c(OC)c3)cc2)nnc1-c1cc(-c2ccc(OC)cc2)nc2ccccc12`, for which the growth is 96.4%. The result for `N=C(N)c1ccc(-c2ccc(-c3ccc4ccccc4c3)s2)s1` reads -56.4% (active). `COc1ccc(-c2cc(-c3nnc(SCC(=O)Nc4ccc(C(C)=O)cc4)o3)c3ccccc3n2)cc1`: the growth is 69%. As for `CN1CCN(C(=O)c2cc(-c3ccc4ncnc(N5CCc6cc(F)c(Cl)cc65)c4c3)cnc2N)CC1`, the figure is -32.5% (active); as for `Cc1cc(Nc2nc(N3CCOCC3)nc3ccccc23)n[nH]1`, 63.1%; as for `CSc1ccc(N2C(=N)C(=S)N(c3ccc(C)cc3)C2=O)cc1`, 101%. As for `CC(=O)c1c(O)c(C)c(O)c2c1OC1=CC(=O)C(C(C)=O)C(=O)C12C` (stereo not given), the figure is 45.4%; as for `COc1ccc(-c2nnc(-c3c(-c4ccccc4)nc4ncccn34)o2)cc1OC`, 85.5%; as for `CCOc1ccc2c(c1)c(C)cc(C)[n+]2CC`, 61.5%. `CCN(CC)CCCC(C)Nc1cnc(C(=O)Nc2cccc3ccc(OC)nc23)cn1` (stereo not given): the growth was 72.4%. As for `COc1ccc(C2=NN(C(N)=S)C(c3ccc4c(c3)OCO4)C2)cc1` (stereo not given), the growth was 30.4%. `CN1CCC(=C(c2ccccc2)c2ccccc2)C(c2ccccc2)C1` (stereo not given): the growth was 88%. The result for `Cc1c(C(=O)NCCC(=O)NO)sc2ncnc(Nc3ccc(NC(=O)Nc4cccc(C(F)(F)F)c4)cc3)c12` reads 105%. As for `C=C/C(C)=C/C[C@]1(C)[C@H](C)[C@@H](OC(=O)CCC)[C@H](O)[C@@]23C(=C[C@H](OC)C[C@@H]12)[C@@H](OC(=O)CCC)O[C@H]3OC(C)=O`, the figure is -43.9% (active); as for `Cc1c2c(cc[n+]1Cc1ccccc1)c1ccc(OCc3ccccc3)cc1n2Cc1ccccc1`, -54.1% (active). As to `COc1ccc(C2C=C(c3ccc(Cl)c(Cl)c3)N=C3SC(C)=CN32)cc1` (stereo not given), the growth is 83.3%. As for `C(=N\Nc1ncnc2sc3c(c12)CCNC3)/c1cccc2ccccc12`, the figure is 99.1%. As for `CCc1nn2c(-c3cc(OC)c(OC)c(OC)c3)c(-c3cc(OC)c(OC)c(OC)c3)nc2s1`, the figure is 59.3%; as for `CCCCCCC1(/C=N/NC(N)=O)NC(=O)NC1=O` (stereo not given), 96.7%; as for `CCCCC[C@H]1CC=C2C(=O)C=C[C@@H]2CC=CCCCC(=O)O[C@@H](CCCCC)CC=C2C(=O)C=C[C@@H]2CC=CCCCC(=O)O[C@@H](CCCCC)CC=C2C(=O)C=C[C@@H]2CC=CCCCC(=O)O1`, -32.4% [8.75 µM] (active). As for `C=CC(=O)Nc1cccc(Nc2nc(Nc3ccc(OCCOC(F)F)cc3)ncc2F)c1`, the growth is 19.8%. As for `CN1CCN(c2ccc3nc(-c4ccc5nc(-c6ccc(OCCC(C)(C)C)cc6)[nH]c5c4)[nH]c3c2)CC1`, the figure is 10.5%; as for `COc1ccc(C2=Nc3c(N)ncnc3NC(c3cccc(Nc4ccnc5cc(C(F)(F)F)ccc45)c3)C2)cc1` (stereo not given), 42.7%. The result for `COc1cc(COC(=O)CCCCC[P+](c2ccccc2)(c2ccccc2)c2ccccc2)c(OC)c2c1OCO2` reads -9.81% (active); that for `CC1=CC(=NC(=O)CBr)C=C/C1=N\S(=O)(=O)c1ccccc1`, 67.2%; that for `C#CCN=C[C@]12CC[C@@H](C(=C)C)[C@@H]1[C@H]1CC[C@@H]3[C@@]4(C)CCC(=O)C(C)(C)[C@@H]4CC[C@@]3(C)[C@]1(C)CC2`, -14.3% (active).

With `COC(=O)c1nc(=S)[nH]c(C(=O)OC)c1C(=O)c1ccc2ccccc2c1`, the growth was 122%.
